Among the data in publication PMC11062922 (Nature Chemical Biology, 2023) are potency estimated from few doses values, retold here.

What all share (parameters): species or system human, MV4-11 + K-562 + COLO205 + SK-N-BE2 + OVCAR-8
One assay deals with DYRK1A. Conditions: read-out: apparent Kd, compound concentrations: 100 nM and 1000 nM (sheet 'Samples'), n = 1.
The subject of a further assay is FER. The conditions noted are these: read-out: apparent Kd, n = 1.
Another assay deals with LATS1. The conditions noted are these: read-out: apparent Kd, n = 1.
A further assay relates to MARK4. Conditions: read-out: apparent Kd, n = 1.
In another assay the test system is MYLK3. Conditions: read-out: apparent Kd, compound concentrations: 100 nM and 1000 nM (sheet 'Samples'), n = 1.
The test system of the next assay is PIP4K2C. Conditions: read-out: apparent Kd, n = 1.
Another assay has as its system PLK4. The conditions noted are these: read-out: apparent Kd, n = 1.
Another assay concerns PRKAA1. Conditions: read-out: apparent Kd, n = 1.
For the next assay, the system named is PRKAG1. The conditions noted are these: read-out: apparent Kd, n = 1.
Another assay has as its system PTK2B. Conditions: read-out: apparent Kd, n = 1.
The subject of a further assay is PTK2. Conditions: read-out: apparent Kd, n = 1.
A further assay relates to RPS6KA6. Conditions: read-out: apparent Kd, n = 1.
In the next assay the test system is STK10. Conditions: read-out: apparent Kd, n = 1.
Another assay concerns CDK7. The conditions noted are these: read-out: apparent Kd, n = 1.
The next assay deals with ERCC2. Conditions: read-out: apparent Kd, n = 1.
The next assay relates to PRKCD. The conditions noted are these: read-out: apparent Kd, n = 1.
The subject of another assay is PRKCQ. Conditions: read-out: apparent Kd, n = 1.
Another assay relates to PRKD2. The conditions noted are these: read-out: apparent Kd, compound concentrations: 100 nM and 1000 nM (sheet 'Samples'), n = 1.
The next assay relates to PRKD3. The conditions noted are these: read-out: apparent Kd, compound concentrations: 100 nM and 1000 nM (sheet 'Samples'), n = 1.
[1] abbreviates: compound concentrations:100 nM and 1000 nM (sheet 'Samples').

SMILES strings stand for the structures. Like-named read-outs stand apart in the source and are kept apart here.

As for `COc1ccc(Nc2ncc(C#N)c(Nc3ccccc3C(N)=O)n2)cc1N1CCN(C)CC1.Cl` [GSK1558669A], the potency estimated from few doses in the assay with DYRK1A (CATDS: 6.6106373934709103E-3) was 954 nM; in the assay on FER (compound concentrations: 100 nM and 1000 nM (sheet 'Samples'), CATDS: 1.1172004845485001E-2) it was 137 nM; in the assay with LATS1 (compound concentrations: 100 nM and 1000 nM (sheet 'Samples'), CATDS: 9.7361630406248897E-3) it was 205 nM; in the assay with MARK4 (compound concentrations: 100 nM and 1000 nM (sheet 'Samples'), CATDS: 1.5249165601859399E-2), 64.4 nM; with MYLK3 (CATDS: 2.6075418388892199E-2) it was 23.1 nM; with PIP4K2C (compound concentrations: 100 nM and 1000 nM (sheet 'Samples'), CATDS: 5.8169442722308101E-3), 2240 nM. For the same compound, the potency estimated from few doses was 415 nM in the assay on PLK4 (compound concentrations: 100 nM and 1000 nM (sheet 'Samples'), CATDS: 7.9359519159901901E-3); 36.6 nM in the assay with PRKAA1 (compound concentrations: 100 nM and 1000 nM (sheet 'Samples'), CATDS: 2.0149023571651901E-2); 68.5 nM in the assay with PRKAG1 (compound concentrations: 100 nM and 1000 nM (sheet 'Samples'), CATDS: 1.48267658268137E-2); 84.5 nM in the assay with PTK2B (compound concentrations: 100 nM and 1000 nM (sheet 'Samples'), CATDS: 1.3529380969040701E-2); 9.26 nM with PTK2 (compound concentrations: 100 nM and 1000 nM (sheet 'Samples'), CATDS: 4.75918589440152E-2); 34.3 nM in the assay with RPS6KA6 (compound concentrations: 100 nM and 1000 nM (sheet 'Samples'), CATDS: 2.0856200348519E-2). Besides, in the assay with STK10 (compound concentrations: 100 nM and 1000 nM (sheet 'Samples'), CATDS: 1.0596963300075399E-2), the potency estimated from few doses was 159 nM.
Regarding `CN(c1ccc(NC(=O)Nc2cccc(Cl)c2)cc1)c1ccnc(N)n1.Cl` [GW830707A], the potency estimated from few doses with CDK7 (compound concentrations: 100 nM and 1000 nM (sheet 'Samples'), CATDS: 2.70910980037193E-2) is 25.3 nM; with ERCC2 (compound concentrations: 100 nM and 1000 nM (sheet 'Samples'), CATDS: 2.8634029570059099E-2) it was 22.5 nM; in the assay with FER (compound concentrations: 100 nM and 1000 nM (sheet 'Samples'), CATDS: 3.09824946210665E-2), 19.3 nM; in the assay on PRKAA1 (compound concentrations: 100 nM and 1000 nM (sheet 'Samples'), CATDS: 2.0241658974681501E-2) it was 51.3 nM; in the assay on PRKAG1 (compound concentrations: 100 nM and 1000 nM (sheet 'Samples'), CATDS: 2.2358938635015799E-2) it was 39.4 nM; in the assay on PTK2B (compound concentrations: 100 nM and 1000 nM (sheet 'Samples'), CATDS: 2.3206005567305101E-2) it was 35.9 nM. In addition, the potency estimated from few doses with PTK2 (compound concentrations: 100 nM and 1000 nM (sheet 'Samples'), CATDS: 2.6556868558213102E-2) was 26.4 nM; with RPS6KA6 (compound concentrations: 100 nM and 1000 nM (sheet 'Samples'), CATDS: 2.8909241119288599E-2), 22.1 nM.
Regarding `Cl.Cl.NCC(C(=O)Nc1cc(Br)c(-c2ccnc3[nH]ccc23)s1)c1ccccc1.NCC(C(=O)Nc1cc(Br)c(-c2ccnc3[nH]ccc23)s1)c1ccccc1` (centres unmarked) [GSK1269851A], the potency estimated from few doses with CDK7 (setting [1]) is 44.7 nM; in the assay on ERCC2 (setting [1]) it was 37.5 nM; in the assay on FER (setting [1]), 56.2 nM; with PIP4K2C (setting [1]), 1930 nM; in the assay on PLK4 (setting [1]) it was 523 nM; with PRKAA1 (setting [1]), 548 nM. Also, the potency estimated from few doses in the assay on PRKAG1 (setting [1]) was 416 nM; in the assay with PRKCD (setting [1]) it was 2130 nM; in the assay with PRKCQ (setting [1]), 1130 nM; with PTK2B (setting [1]), 63.1 nM; with PTK2 (setting [1]) it was 422 nM; in the assay on RPS6KA6 (setting [1]), 364 nM. In the assay with STK10 (setting [1]), the potency estimated from few doses is 2030 nM.
Consider `Fc1ccc(-c2c(-c3ccncc3)[nH]c3cccnc23)cc1` [RO1153853-000], for which the values for the potency estimated from few doses with PRKD2 (CATDS: 5.7434995830704397E-2) and with PRKD3 (CATDS: 5.1990975037574202E-2) were 1020 nM and 1420 nM, respectively.
Turning to `CCn1c(-c2nonc2N)nc2c(C#CC(C)(C)O)nc(O[C@@H](CN)c3ccccc3)cc21.O=C(O)C(F)(F)F` [GSK1007102B], the potency estimated from few doses in the assay with LATS1 (setting [1]) is 23.2 nM; in the assay on MARK4 (setting [1]), 768 nM; with PRKAA1 (setting [1]), 917 nM; in the assay with PRKAG1 (setting [1]), 765 nM; in the assay with PRKCD (setting [1]), 173 nM; with PRKCQ (setting [1]), 71.9 nM.
Regarding `CN(C)CCNC(=O)Nc1ccc(N(C)c2ccnc(Nc3ccc(CS(C)(=O)=O)cc3)n2)cc1.Cl` [GW830900A], the potency estimated from few doses with PIP4K2C (setting [1]) was 1840 nM.
Turning to `CCN(CC)Cc1ccc(Nc2nccc(-c3cnn4ncccc34)n2)cc1` [GW780056X], the potency estimated from few doses in the assay on CDK7 (compound concentrations: 100 nM and 1000 nM (sheet 'Samples'), CATDS: 2.0395381874141399E-2) is 1240 nM; in the assay with PRKD2 (CATDS: 2.64855086193518E-2), 580 nM; in the assay on PRKD3 (CATDS: 3.09987339896893E-2), 398 nM.
Consider `CS(=O)(=O)Nc1ccc(-c2ccnc3[nH]ccc23)cc1` [GSK993273A], for which, in the assay on PIP4K2C (setting [1]), the potency estimated from few doses was 482 nM.
As for `O=C(O)C(F)(F)F.O=c1[nH]ccc2nc(N[C@@H]3CCNC3)nc(Nc3ccc4c(c3)S(=O)(=O)CC4)c12` [GSK2181306A], the potency estimated from few doses in the assay with LATS1 (compound concentrations: 100 nM and 1000 nM (sheet 'Samples'), CATDS: 9.3348582894500695E-3) is 1060 nM; in the assay on MARK4 (compound concentrations: 100 nM and 1000 nM (sheet 'Samples'), CATDS: 1.39607166136132E-2) it was 364 nM; in the assay with MYLK3 (CATDS: 1.37346756795961E-2) it was 378 nM; in the assay with PLK4 (compound concentrations: 100 nM and 1000 nM (sheet 'Samples'), CATDS: 1.0301359054319901E-2) it was 780 nM; in the assay with PRKAA1 (compound concentrations: 100 nM and 1000 nM (sheet 'Samples'), CATDS: 1.0186150726121701E-2), 806 nM; with PRKAG1 (compound concentrations: 100 nM and 1000 nM (sheet 'Samples'), CATDS: 1.1132465742589101E-2) it was 629 nM. Besides, the potency estimated from few doses with PRKCD (compound concentrations: 100 nM and 1000 nM (sheet 'Samples'), CATDS: 1.35004304297044E-2) is 393 nM; with PRKCQ (compound concentrations: 100 nM and 1000 nM (sheet 'Samples'), CATDS: 2.6170878676828799E-2), 109 nM; in the assay on PRKD2 (CATDS: 1.40189699777229E-2), 361 nM; in the assay with PRKD3 (CATDS: 1.3161717541215199E-2) it was 416 nM; in the assay with PTK2B (compound concentrations: 100 nM and 1000 nM (sheet 'Samples'), CATDS: 0.14676588130533899) it was 7.85 nM; with PTK2 (compound concentrations: 100 nM and 1000 nM (sheet 'Samples'), CATDS: 1.26908044815701E-2), 453 nM. Moreover, the potency estimated from few doses is 478 nM in the assay on RPS6KA6 (compound concentrations: 100 nM and 1000 nM (sheet 'Samples'), CATDS: 1.2402205913088901E-2); 349 nM with STK10 (compound concentrations: 100 nM and 1000 nM (sheet 'Samples'), CATDS: 1.4244346039845699E-2).
In the case of `O=C1N=C(NCCCc2ccccc2)S/C1=C\c1ccc2ncccc2c1` [RO4493941-000], the potency estimated from few doses in the assay with DYRK1A (CATDS: 6.8092992761352805E-2) is 1090 nM.
Consider `c1ccc(-c2n[nH]cc2Nc2ccnc3ccccc23)nc1` [GW694077X], for which the potency estimated from few doses in the assay with DYRK1A (CATDS: 7.5630271191524906E-2) is 80.3 nM; in the assay on PRKD2 (CATDS: 7.8874466930765497E-2), 74 nM; with PRKD3 (CATDS: 6.6484920518239093E-2), 104 nM.
